# Several values for one entry are separate records, joined by “and”; a condition that tells them apart may be missing. Equal values may be shown once. Unmarked numbers belong to inactive results. Inconclusive results are not listed. Activity calls are given as the source filed them. Unless noted, calls come from the whole dose curve; as a rule, active = well fitted curve in the direction sought with a large enough effect; inconclusive = small, poorly fitted or top-dose-only effect, or another doubt; inactive = no such curve, though single readings can be large; an effect the other way counts as inactive or inconclusive.
# Assays:
# Tov-21-G = test: Primary qHTS to identify gynecologic anti-cancer compounds using libraries of approved drugs and bioactive compounds (AID 1345084); settings: Gynecologic cancer cell panel viability, ATPlite luminescence, 48 h; series mostly up to 57.5 µM; note: nearly all actives have a fitted effect of over 55% in size; note: potency is the fitted concentration of half-maximal effect
# Procedure, shortened: (§1)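 Five-concentration response, 48 h; readout is ATP-driven luciferase luminescence.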
# [1] = Drug repurposing screens with cells derived from glioblastoma tumor samples (AID 1345199); settings: GBM patient neurospheres viability, ATP luminescence, 48 h; note: nearly all actives have a fitted effect of over 40% in size; note: potency is the fitted concentration of half-maximal effect; for activity, negative = cell killing: % is set by controls: 0 for no effect and ±100 for the full control effect
# Procedure, shortened: (§2)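 Four patient lines of CD133+ GBM neurospheres were screened at several concentrations; hits were retested in those lines plus three slower-growing GBM lines, using 48-hour treatment and ATP-based viability.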
# astro = test: as above; settings: viability, ATP luminescence, 48 h; series mostly up to 45.9 µM
# Procedure, shortened: as §2
# PA-1 = test: Primary qHTS to identify gynecologic anti-cancer compounds using libraries of approved drugs and bioactive compounds (AID 1345084); settings: Gynecologic cancer cell panel viability, ATPlite luminescence, 48 h; series mostly up to 57.5 µM; note: nearly all actives have a fitted effect of over 55% in size; note: potency is the fitted concentration of half-maximal effect
# Procedure, shortened: as §1
# Tov112D = test: as above; settings: Gynecologic cancer cell panel viability, ATPlite luminescence, 48 h; series mostly up to 57.5 µM
# Procedure, shortened: as §1
# [2] = molecular target: Nuclear receptor subfamily 1 group I member 2 (Rattus norvegicus) (UniProt Q9R1A7); test: qHTS assay for small molecule activators of the rat pregnane X receptor (rPXR) signaling pathway (AID 651751; call rule not given here; note: 0% is about no effect); settings: rPXR reporter cells, luciferase (One-Glo), 24 h
# Nuclear receptor subfamily 1 group I member 2 (Rattus norvegicus), sequence (Q9R1A7 whole entry, looked up): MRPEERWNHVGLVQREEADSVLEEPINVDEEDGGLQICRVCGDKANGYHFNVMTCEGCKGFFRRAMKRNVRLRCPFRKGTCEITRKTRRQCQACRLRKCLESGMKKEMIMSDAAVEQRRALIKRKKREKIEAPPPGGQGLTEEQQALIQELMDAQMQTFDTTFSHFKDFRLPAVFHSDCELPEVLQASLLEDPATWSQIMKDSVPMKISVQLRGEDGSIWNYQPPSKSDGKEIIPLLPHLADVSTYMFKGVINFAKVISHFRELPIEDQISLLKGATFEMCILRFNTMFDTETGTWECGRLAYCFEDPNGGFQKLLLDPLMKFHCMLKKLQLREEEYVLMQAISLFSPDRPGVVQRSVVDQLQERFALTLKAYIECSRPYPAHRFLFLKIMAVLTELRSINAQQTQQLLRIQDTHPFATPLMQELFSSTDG
# [3] = qHTS assay for small molecule activators of the human pregnane X receptor (PXR) signaling pathway (AID 720659; call rule not given here; note: 0% is about no effect)
# SKOV3 = test: Primary qHTS to identify gynecologic anti-cancer compounds using libraries of approved drugs and bioactive compounds (AID 1345084); settings: Gynecologic cancer cell panel viability, ATPlite luminescence, 48 h; series mostly up to 57.5 µM; note: nearly all actives have a fitted effect of over 55% in size; note: potency is the fitted concentration of half-maximal effect
# Procedure, shortened: as §1
# [4] = at 20 µM (top of the series), tumour line C
# [5] = at 45.9 µM (top of the series), tumour line B
# [6] = at 45.9 µM (top of the series), tumour line D
# [7] = at 46.1 µM (top of the series), tumour line C
# [8] = at 46 µM (top of the series), tumour line A
structure (smiles),measurement,setting,value
COc1cc([C@@H]2c3cc4c(cc3[C@H](O)[C@H]3COC(=O)[C@H]23)OCO4)cc(OC)c1OC,Potency,Tov-21-G,0.199 µM (active)
CCCCOc1ccc(CC(=O)NO)cc1,"activity, negative = cell killing",[1]; [4],38.6%
same,"activity, negative = cell killing","[1]; at 21.2 µM (top of the series), tumour line B",-16.2%
same,"activity, negative = cell killing","[1]; at 21.2 µM (top of the series), tumour line D",-14.5%
same,Potency,[1]; tumour line A,11.2 µM (active)
same,Potency,astro,inactive
COC(=O)Nc1nc2ccc(S(=O)c3ccccc3)cc2[nH]1 (centres undefined),Potency,PA-1,1.58 µM (active)
same,Potency,Tov-21-G,3.98 µM (active)
same,Potency,Tov112D,1.58 µM (active)
same,"activity, negative = cell killing",[1]; [5],-15.1%
same,"activity, negative = cell killing",[1]; [6],-1.35%
same,"activity, negative = cell killing",[1]; [7],-3.75%
COc1ccc2cc3[n+](cc2c1OC)CCc1cc2c(cc1-3)OCO2,Potency,Tov-21-G,inactive
same,Potency,astro,6.31 µM (active)
same,max response,[2],6.2%
same,outcome,[3],inactive
Clc1ccccc1CN1CCc2sccc2C1,Potency,SKOV3,inactive
same,Potency,Tov-21-G,inactive
same,Potency,Tov112D,inactive
same,"activity, negative = cell killing",[1]; [5],-14.5%
same,"activity, negative = cell killing",[1]; [6],-10.5%
same,"activity, negative = cell killing",[1]; [7],4.64%
Oc1c(Cl)cc(Cl)c2cccnc12,Potency,PA-1,12.6 µM (active)
same,Potency,Tov-21-G,28.2 µM (active)
same,"activity, negative = cell killing",[1]; [7],-48.9%
same,Potency,[1]; tumour line A,15.8 µM (active)
same,Potency,[1]; tumour line B,8.91 µM (active)
CNC(=O)c1cc(Oc2ccc(NC(=O)Nc3ccc(Cl)c(C(F)(F)F)c3)cc2)ccn1,Potency,PA-1,inactive
same,Potency,Tov-21-G,inactive
same,Potency,Tov112D,inactive
same,Potency,astro,11.2 µM (active)
COc1c(N2CCNC(C)C2)c(F)cc2c(=O)c(C(=O)O)cn(C3CC3)c12 (centres undefined),Potency,PA-1,inactive
same,Potency,Tov-21-G,inactive
same,Potency,Tov112D,inactive
same,"activity, negative = cell killing",[1]; [5],-10.7%
same,"activity, negative = cell killing",[1]; [6],-20.8%
same,"activity, negative = cell killing",[1]; [7],14.5%
same,Potency,astro,inactive
CC(=O)Oc1ccccc1C(=O)Nc1ncc([N+](=O)[O-])s1,Potency,Tov-21-G,inactive
same,Potency,Tov112D,inactive
same,Potency,astro,5.01 µM (active)
Cc1oc(=O)oc1CN1CCN(c2cc3c(cc2F)c(=O)c(C(=O)O)c2n3C(C)S2)CC1 (centres undefined),Potency,PA-1,inactive
same,Potency,Tov-21-G,inactive
same,Potency,Tov112D,inactive
same,"activity, negative = cell killing",[1]; [5],-20.2%
same,"activity, negative = cell killing",[1]; [6],7.6%
same,"activity, negative = cell killing",[1]; [8],-22.8%
same,"activity, negative = cell killing",[1]; [7],-0.513%
same,Potency,astro,inactive
N[C@@H](Cc1ccc(O)c(O)c1)C(=O)O,"activity, negative = cell killing",[1]; [7],28.9%
same,Potency,[1]; tumour line A,12.6 µM (active)
same,max response,[2],-10%
same,outcome,[3],inactive
CN1CCCC(n2nc(Cc3ccc(Cl)cc3)c3ccccc3c2=O)CC1 (centres undefined),Potency,SKOV3,inactive
same,"activity, negative = cell killing",[1]; [7],4.16%
same,Potency,[1]; tumour line A,11.2 µM (active)
same,Potency,[1]; tumour line D,14.1 µM (active)
CC(C)(C)C(=O)OCOP(=O)(COCCn1cnc2c(N)ncnc21)OCOC(=O)C(C)(C)C,"activity, negative = cell killing",[1]; [7],-7.63%
same,Potency,astro,inactive
CC(C)NCC(O)c1ccc(NS(C)(=O)=O)cc1 (centres undefined),"activity, negative = cell killing",[1]; [5],-3.14% and -4.61%
same,"activity, negative = cell killing",[1]; [6],-13.7% and -17.7%
same,"activity, negative = cell killing",[1]; [8],-32.2%
same,"activity, negative = cell killing",[1]; [7],-4.94% and -17%
same,Potency,astro,inactive
C[C@@H](NCCCc1cccc(C(F)(F)F)c1)c1cccc2ccccc12,Potency,Tov-21-G,inactive
same,Potency,Tov112D,inactive
same,Potency,astro,22.4 µM (active)
O[C@@H](CNC[C@H](O)[C@H]1CCc2cc(F)ccc2O1)[C@@H]1CCc2cc(F)ccc2O1,Potency,SKOV3,22.4 µM (active)
CNS(=O)(=O)Cc1ccc2[nH]cc(CCN(C)C)c2c1,Potency,PA-1,inactive
same,Potency,Tov-21-G,inactive
same,Potency,Tov112D,inactive
same,"activity, negative = cell killing",[1]; [5],2.54%
same,"activity, negative = cell killing",[1]; [6],-2.5%
same,"activity, negative = cell killing",[1]; [8],-14%
same,"activity, negative = cell killing",[1]; [7],0.932%
same,Potency,astro,inactive
O=c1cc(O)c(Cl)c[nH]1,Potency,SKOV3,inactive
same,Potency,Tov-21-G,inactive
same,Potency,Tov112D,inactive
same,"activity, negative = cell killing",[1]; [5],-16%
same,"activity, negative = cell killing",[1]; [6],7.88%
same,"activity, negative = cell killing",[1]; [8],-15.8%
same,"activity, negative = cell killing",[1]; [7],-29.9%
Nc1nc(N)c2nc(CNc3ccc(C(=O)NC(CCC(=O)O)C(=O)O)cc3)cnc2n1 (centres undefined),max response,[2],-7.99%
same,outcome,[3],inactive
C1CCC(C(CC2CCCCN2)C2CCCCC2)CC1 (centres undefined),Potency,SKOV3,7.94 µM (active)
same,Potency,Tov-21-G,31.6 µM (active)
same,Potency,astro,15.8 µM (active)
CO[C@@]12[C@H](COC(N)=O)C3=C(C(=O)C(C)=C(N)C3=O)N1C[C@@H]1N[C@@H]12,Potency,Tov-21-G,14.1 µM (active)
same,Potency,Tov112D,0.794 µM (active)
same,"activity, negative = cell killing",[1]; [5],-14.3%
same,"activity, negative = cell killing",[1]; [6],-12.4%
same,"activity, negative = cell killing",[1]; [8],-9.83%
same,"activity, negative = cell killing",[1]; [7],-16.3%
COC(=O)Nc1nc2ccc(C(=O)c3ccccc3)cc2[nH]1,Potency,PA-1,1.41 µM (active)
same,Potency,Tov112D,1.58 µM (active)
same,"activity, negative = cell killing",[1]; [4],-22.4%
same,Potency,[1]; tumour line A,0.158 µM (active)
CCOc1cc(N)c(Cl)cc1C(=O)NCC1CN(Cc2ccc(F)cc2)CCO1 (centres undefined),Potency,SKOV3,inactive
same,Potency,Tov-21-G,inactive
same,Potency,Tov112D,inactive
same,"activity, negative = cell killing",[1]; [5],-18.6%
same,"activity, negative = cell killing",[1]; [7],4.16%
same,Potency,[1]; tumour line A,11.2 µM (active)
same,Potency,astro,inactive
N=C(N)c1ccc(OCCCCCOc2ccc(C(=N)N)cc2)cc1,Potency,PA-1,5.01 µM (active)
same,Potency,Tov-21-G,inactive
same,Potency,Tov112D,inactive
same,outcome,[3],inactive
